# From ChEMBL document CHEMBL4513146, “CO-ADD screening of Karazin Kharkiv National University (Ukraine) compounds”
# Measured potencies and affinities stand elsewhere.
# Assays:
# Klebsiella pneumoniae = details: Concentration 32 ug.mL-1;; ASSAY_TEST Inhibition of Bacterial Growth; detection method Absorption (OD600); MEDIA CAMHB; plate type 384well; NBS; CORNING #3640; time 18 hr
# Candida albicans = details: Concentration 32 ug.mL-1; ASSAY_TEST Inhibition of Fungal Growth; detection method Absorption (OD530)
# Cryptococcus neoformans = details: Concentration 32 ug.mL-1; ASSAY_TEST Inhibition of Fungal Growth; detection method Resazurin; Absorption (OD600-OD570); plate type 384well; NBS; CORNING #3640
SMILES,Inhibition (Klebsiella pneumoniae) [%],Inhibition (Candida albicans) [%],Inhibition (Cryptococcus neoformans) [%]
COc1ccccc1NC(=O)Cn1nc2c(SCc3ccc(Cl)cc3)nccn2c1=O,9.59,1.74,-17.01
CCc1ccc(NC(=O)CSc2nnc3c(=O)n(-c4ccccc4)ccn23)cc1,10.7,2.07,-14.31
COc1cccc(-n2ccn3c(SCC(=O)c4cccc(Cl)c4)nnc3c2=O)c1,6.31,2.28,-6.56
Cc1ccccc1Nc1cc(C)n2c(=O)n(CCOc3ccc(F)cc3)nc2n1,9.7,-1.22,-5.27
CC(C)CCNC(=O)CSc1nnc2c(=O)n(Cc3ccc(F)cc3)ccn12,4.54,1.44,-7.36
CC(C)c1nnc2c(=O)n(CC(=O)Nc3ccc4c(c3)OCO4)c3ccccc3n12,6.48,6.2,-25.4
O=C(CSc1nnc2ccc(C(=O)NCc3ccccc3)cn12)Nc1ccccc1Br,13.28,5.15,-20.85
Cc1cc(C)c(NC(=O)Cn2nc3c(Sc4cccc(F)c4)nccn3c2=O)c(C)c1,9.01,0.95,-7.48
COc1cc(Cl)c(C)cc1NC(=O)Cn1nc2ccc(SC(C)(C)C)nn2c1=O,11.93,3.05,-11.08
Cc1ccccc1Oc1nc2ccccc2n2c(=O)n(CC(=O)Nc3cccc(C(F)(F)F)c3)nc12,12.65,1.53,-23.54
